Data on ten compounds can be found in ChEMBL document CHEMBL3988442, “University of Dundee, Small-Polar-MMV Screening Library” (2021).

Holding throughout (design): scale not given: direction of the effect not stated beside the values
For assay [1], the target named is Protein translocase subunit SecA (Escherichia coli (strain K12)) (UniProt P10408). Put plainly: Assay to Identify E. coli SecA ATPase Inhibitors. The following applies: 30 µM. In kind it is functional.
For assay [2], the target named is T1, Ubiquitin-activating enzyme e1, putative (Leishmania donovani (strain BPK282A1)) (UniProt E9BSI1).
T1 sequence (whole entry): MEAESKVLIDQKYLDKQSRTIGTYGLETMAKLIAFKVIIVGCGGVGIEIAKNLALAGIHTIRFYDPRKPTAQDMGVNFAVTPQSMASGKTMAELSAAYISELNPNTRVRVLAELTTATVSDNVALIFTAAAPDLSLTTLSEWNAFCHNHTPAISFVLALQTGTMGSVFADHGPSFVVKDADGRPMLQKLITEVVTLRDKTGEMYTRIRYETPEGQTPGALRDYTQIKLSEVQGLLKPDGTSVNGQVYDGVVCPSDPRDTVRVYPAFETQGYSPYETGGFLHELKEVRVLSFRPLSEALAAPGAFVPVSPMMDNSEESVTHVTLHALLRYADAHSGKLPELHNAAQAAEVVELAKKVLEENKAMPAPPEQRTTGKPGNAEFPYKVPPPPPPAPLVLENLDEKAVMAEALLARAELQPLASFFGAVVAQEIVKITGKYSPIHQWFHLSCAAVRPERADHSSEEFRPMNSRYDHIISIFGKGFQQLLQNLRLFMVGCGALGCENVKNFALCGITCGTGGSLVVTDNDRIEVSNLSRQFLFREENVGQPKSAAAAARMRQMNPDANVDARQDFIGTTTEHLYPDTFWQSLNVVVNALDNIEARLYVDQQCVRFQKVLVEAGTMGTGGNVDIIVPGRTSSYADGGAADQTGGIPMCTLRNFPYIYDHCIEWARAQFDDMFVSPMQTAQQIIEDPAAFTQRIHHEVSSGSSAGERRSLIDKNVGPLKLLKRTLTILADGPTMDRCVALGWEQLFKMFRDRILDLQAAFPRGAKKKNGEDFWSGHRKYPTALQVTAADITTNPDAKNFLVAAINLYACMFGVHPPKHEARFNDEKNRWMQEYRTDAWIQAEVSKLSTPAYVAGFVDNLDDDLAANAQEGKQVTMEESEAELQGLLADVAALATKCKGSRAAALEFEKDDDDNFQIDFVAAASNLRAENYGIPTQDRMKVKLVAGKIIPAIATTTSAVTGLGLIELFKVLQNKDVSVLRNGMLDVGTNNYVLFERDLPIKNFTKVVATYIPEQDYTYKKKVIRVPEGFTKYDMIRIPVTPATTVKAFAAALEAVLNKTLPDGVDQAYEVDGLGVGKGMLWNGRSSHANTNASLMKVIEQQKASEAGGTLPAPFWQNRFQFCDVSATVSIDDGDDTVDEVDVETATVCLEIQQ
Put plainly: Leishmania donovani Ubiquitin Activating Enzyme (LdE1). Type of assay: functional. To be noted: 30 µM.

Assay [3] has as its target AMP-activated protein kinase, AMPK (Homo sapiens) (UniProt P54646+O43741+P54619+Q9UGJ0+Q9Y478+Q13131+Q9UGI9). Put plainly: AMP-dependent Kinase enzyme assay. An in vitro enzyme assay that detects ADP turnover that is directly proportional to AMPK activity. This uses naive AMPK that is activated during the assay with MK-8722. In kind it is functional. To be noted: 30 µM.

In assay [4] the target is Sialic acid-binding Ig-like lectin 9 (Homo sapiens) (UniProt Q9Y336). Put plainly: Hs-Siglec9 ALPHAscreen SOP 20170721. To be noted: 10 µM.
Sialic acid-binding Ig-like lectin 9 (Homo sapiens), sequence (Q9Y336 whole entry): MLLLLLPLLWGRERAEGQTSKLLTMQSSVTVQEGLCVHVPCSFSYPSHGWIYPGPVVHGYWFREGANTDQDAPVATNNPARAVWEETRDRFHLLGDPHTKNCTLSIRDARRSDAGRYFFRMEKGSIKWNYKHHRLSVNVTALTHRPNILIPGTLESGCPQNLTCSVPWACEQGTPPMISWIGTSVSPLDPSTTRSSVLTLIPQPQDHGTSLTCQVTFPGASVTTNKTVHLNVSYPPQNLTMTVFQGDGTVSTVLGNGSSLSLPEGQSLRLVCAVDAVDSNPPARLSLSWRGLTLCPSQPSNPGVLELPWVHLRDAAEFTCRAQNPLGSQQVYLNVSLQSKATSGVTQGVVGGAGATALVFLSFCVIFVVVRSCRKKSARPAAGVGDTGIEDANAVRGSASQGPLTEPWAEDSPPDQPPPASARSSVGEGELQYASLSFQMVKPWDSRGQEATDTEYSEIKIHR
In the next assay the test system is Trypanosoma cruzi. Put plainly: Trypanosoma cruzi phosphomannomutase and mannose-1-phosphate guanylyltransferase assay. Type of assay: functional. To be noted: 10 µM.
Assay [5] addresses T2, Arginase-2, mitochondrial (Homo sapiens) (UniProt P78540).
T2 sequence (whole entry): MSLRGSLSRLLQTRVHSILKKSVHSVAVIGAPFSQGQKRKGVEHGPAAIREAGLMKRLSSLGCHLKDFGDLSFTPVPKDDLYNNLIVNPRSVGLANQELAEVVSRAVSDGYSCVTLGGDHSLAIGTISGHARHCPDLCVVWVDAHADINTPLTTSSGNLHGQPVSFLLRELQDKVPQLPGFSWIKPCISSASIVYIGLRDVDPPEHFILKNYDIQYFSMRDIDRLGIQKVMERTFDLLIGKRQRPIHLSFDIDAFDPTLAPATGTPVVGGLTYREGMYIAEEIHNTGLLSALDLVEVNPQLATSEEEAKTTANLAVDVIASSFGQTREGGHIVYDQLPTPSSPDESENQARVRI
Put plainly: in vitro enzyme assay to detect the production of urea directly proportional to the activity of Arginase II. Also: in the data most compounds retested in dose-response had high values. Type of assay: functional. The following applies: 33.3 µM.

The target of assay [6] is T3, Proteasome subunit beta (Trypanosoma cruzi) (UniProt O96673).
T3 sequence (whole entry): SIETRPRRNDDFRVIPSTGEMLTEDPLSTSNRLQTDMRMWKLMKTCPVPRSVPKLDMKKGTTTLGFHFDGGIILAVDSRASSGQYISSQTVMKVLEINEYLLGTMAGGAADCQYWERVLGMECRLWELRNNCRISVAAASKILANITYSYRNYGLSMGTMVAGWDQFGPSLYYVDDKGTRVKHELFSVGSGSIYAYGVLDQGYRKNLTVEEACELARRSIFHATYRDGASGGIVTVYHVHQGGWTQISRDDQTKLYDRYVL
Put plainly: Trypanosoma cruzi proteasome chymotrypsin-like activity (TcProtChymo) assay. Also: in the data most compounds retested in dose-response had high values. In kind it is functional. The following applies: 9.37 µM.

For the next assay, the species on record is Homo sapiens. Put plainly: To identify inhibition of the IFN signalling (Jak-Stat) pathway via expression of an eGFP reporter gene under the control of an IFN-stimulated response element (ISRE) containing MxA promoter. To be noted: 30 µM. In kind it is functional. (Reporter assays use an easily measured gene product as a stand-in for the process of interest.)

Assay [7] concerns the target T4, Tyrosyl-tRNA synthetase, putative (Trypanosoma cruzi (strain CL Brener)) (UniProt Q4DSP6).
T4 sequence (whole entry): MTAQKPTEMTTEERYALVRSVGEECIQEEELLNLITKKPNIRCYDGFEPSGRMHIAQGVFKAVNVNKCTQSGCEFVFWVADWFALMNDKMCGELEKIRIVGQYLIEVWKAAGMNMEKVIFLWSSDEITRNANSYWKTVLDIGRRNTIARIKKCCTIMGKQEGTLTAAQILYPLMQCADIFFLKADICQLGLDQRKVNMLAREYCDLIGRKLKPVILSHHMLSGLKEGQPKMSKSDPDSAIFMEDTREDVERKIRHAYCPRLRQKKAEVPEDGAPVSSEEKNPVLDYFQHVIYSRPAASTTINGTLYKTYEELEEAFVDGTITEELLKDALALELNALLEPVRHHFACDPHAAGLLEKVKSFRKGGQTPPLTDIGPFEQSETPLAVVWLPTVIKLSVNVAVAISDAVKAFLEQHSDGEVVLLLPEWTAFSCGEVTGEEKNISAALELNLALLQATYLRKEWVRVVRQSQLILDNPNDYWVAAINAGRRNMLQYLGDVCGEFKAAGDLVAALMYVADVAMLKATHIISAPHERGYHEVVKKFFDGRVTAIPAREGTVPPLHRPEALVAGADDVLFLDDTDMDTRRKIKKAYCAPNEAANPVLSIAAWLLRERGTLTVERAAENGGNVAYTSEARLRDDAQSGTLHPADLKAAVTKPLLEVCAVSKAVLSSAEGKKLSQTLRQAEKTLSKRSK
Put plainly: Trypanosoma cruzi tyrosyl tRNA synthetase (TcYRS) _High Tyrosine SOP. Also: in the data most compounds retested in dose-response had high values. Type of assay: functional. The following applies: 30 µM.

For assay [8], the target named is T4, Tyrosyl-tRNA synthetase, putative (Trypanosoma cruzi (strain CL Brener)). Put plainly: Trypanosoma cruzi tyrosyl tRNA synthetase (TcYRS) SOP. Type of assay: functional. To be noted: 30 µM.
Assay [9] deals with Chromo domain-containing protein 1 (Saccharomyces cerevisiae (strain ATCC 204508 / S288c) (Baker's yeast)) (UniProt P32657). Put plainly: ScCHD-1 Enzyme Inhibition Assay. Also: in the data most compounds retested in dose-response had high values. Type of assay: functional. To be noted: 30 µM.
Chromo domain-containing protein 1 (Saccharomyces cerevisiae (strain ATCC 204508 / S288c) (Baker's yeast)), sequence (P32657 whole entry, the tested form may be a part): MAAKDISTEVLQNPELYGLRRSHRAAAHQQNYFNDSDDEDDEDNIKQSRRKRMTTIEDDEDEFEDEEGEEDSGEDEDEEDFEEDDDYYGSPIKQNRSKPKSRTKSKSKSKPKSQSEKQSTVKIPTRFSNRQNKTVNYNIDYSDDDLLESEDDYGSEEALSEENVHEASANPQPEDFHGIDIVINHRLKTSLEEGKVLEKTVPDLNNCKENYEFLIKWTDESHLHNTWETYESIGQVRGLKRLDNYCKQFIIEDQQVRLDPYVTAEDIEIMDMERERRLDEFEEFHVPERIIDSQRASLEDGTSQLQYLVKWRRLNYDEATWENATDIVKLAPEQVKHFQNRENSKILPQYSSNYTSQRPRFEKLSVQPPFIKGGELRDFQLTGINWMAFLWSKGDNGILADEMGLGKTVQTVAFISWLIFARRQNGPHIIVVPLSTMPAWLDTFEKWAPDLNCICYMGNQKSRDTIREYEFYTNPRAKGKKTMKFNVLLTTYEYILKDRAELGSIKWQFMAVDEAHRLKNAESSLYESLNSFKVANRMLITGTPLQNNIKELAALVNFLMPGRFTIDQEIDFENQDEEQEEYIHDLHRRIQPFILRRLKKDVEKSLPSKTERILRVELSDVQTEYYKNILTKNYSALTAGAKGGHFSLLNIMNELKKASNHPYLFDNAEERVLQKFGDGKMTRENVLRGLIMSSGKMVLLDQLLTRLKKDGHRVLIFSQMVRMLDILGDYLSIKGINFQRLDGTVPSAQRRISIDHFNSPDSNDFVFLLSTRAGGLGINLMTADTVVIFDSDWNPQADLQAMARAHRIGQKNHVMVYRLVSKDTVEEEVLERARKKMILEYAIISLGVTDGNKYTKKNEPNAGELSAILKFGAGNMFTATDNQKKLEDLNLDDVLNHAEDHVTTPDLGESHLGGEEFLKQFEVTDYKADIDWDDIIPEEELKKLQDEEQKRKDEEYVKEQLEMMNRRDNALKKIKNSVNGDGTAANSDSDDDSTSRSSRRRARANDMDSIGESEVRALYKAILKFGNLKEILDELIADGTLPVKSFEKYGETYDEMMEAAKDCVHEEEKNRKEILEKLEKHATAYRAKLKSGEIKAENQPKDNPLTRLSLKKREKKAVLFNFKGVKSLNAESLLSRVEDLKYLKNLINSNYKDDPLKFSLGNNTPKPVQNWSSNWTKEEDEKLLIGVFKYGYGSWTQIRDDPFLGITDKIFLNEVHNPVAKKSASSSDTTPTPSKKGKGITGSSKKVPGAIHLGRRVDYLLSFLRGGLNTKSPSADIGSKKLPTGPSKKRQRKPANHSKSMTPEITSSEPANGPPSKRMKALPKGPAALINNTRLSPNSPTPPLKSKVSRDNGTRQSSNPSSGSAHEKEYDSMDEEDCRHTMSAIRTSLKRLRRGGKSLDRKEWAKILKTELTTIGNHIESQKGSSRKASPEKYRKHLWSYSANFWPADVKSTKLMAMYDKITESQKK

For some assays here: Potency and affinity values are given separately.

Protein translocase subunit SecA (Escherichia coli (strain K12)), sequence (P10408 whole entry): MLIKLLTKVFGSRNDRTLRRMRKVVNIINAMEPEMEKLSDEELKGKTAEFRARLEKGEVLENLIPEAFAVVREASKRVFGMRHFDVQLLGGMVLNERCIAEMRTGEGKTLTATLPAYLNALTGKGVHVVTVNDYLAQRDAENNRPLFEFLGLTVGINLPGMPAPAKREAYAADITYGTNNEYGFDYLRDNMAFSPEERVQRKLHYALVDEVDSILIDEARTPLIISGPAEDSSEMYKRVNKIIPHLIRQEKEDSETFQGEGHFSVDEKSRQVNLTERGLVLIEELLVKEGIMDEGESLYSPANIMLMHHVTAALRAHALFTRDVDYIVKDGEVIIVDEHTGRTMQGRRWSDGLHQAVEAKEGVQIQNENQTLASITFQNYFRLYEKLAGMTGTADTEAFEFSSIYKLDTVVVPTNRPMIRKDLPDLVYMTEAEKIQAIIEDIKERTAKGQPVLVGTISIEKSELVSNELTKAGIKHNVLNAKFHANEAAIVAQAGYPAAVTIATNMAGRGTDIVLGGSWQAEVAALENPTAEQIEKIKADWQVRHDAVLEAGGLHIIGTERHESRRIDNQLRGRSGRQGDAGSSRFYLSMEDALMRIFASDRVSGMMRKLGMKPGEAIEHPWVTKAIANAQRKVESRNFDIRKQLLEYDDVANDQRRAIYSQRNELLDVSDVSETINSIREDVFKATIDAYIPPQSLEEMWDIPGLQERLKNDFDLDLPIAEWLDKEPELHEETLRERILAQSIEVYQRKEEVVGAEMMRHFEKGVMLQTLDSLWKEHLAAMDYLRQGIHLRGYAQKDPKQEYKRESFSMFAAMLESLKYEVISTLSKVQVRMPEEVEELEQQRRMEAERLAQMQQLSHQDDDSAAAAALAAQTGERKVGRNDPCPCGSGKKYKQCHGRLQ

As for `Cn1cc(N2CCC3(CCN(S(=O)(=O)C4CC4)C3)C2=O)cn1` (stereo not given), the Percent Effect in assay [1] is -2.28%; in assay [2], -2.67%; in assay [3], 0.251%; in assay [4], 0.236%; in the assay with Trypanosoma cruzi, 2.32%; in [5], -37.5%. In addition, the Percent Effect was 8.55% in [6]; 0.388% in the assay filed under Homo sapiens; 1.04% in assay [7]; 5% in assay [8]; -4.63% in assay [9].
On to `CN(Cc1ccco1)C(=O)CN1CCCC(Cn2cncn2)C1` (stereo not given), for which the Percent Effect in assay [1] was -2.53%; in assay [2] it was 5.26%; in [3], -6.77%; in assay [4], 10.4%; with Trypanosoma cruzi, 3.64%; in assay [5] it was 2.16%. The Percent Effect was 15% in assay [6]; -16.1% in the assay listed under Homo sapiens; 5.42% in assay [7]; 11.1% in assay [8]; -6.09% in assay [9].
As for `CCc1ccc(S(=O)(=O)Nc2cc(OC)c(OC)cc2C(=O)O)s1`, the Percent Effect in assay [1] was -4.39%; in assay [2], 13.2%; in [3], 5.52%; in assay [4] it was -13.6%; in the assay with Trypanosoma cruzi, -8.12%; in assay [5] it was 2.16%. Further, the Percent Effect in assay [6] was 8.54%; in the assay listed under Homo sapiens it was 8.65%; in assay [7], -7.39%; in assay [8] it was -1.24%; in assay [9], -5.49%.
Turning to `CC1=Nc2c(c(=O)[nH]n2C(C)C)C(c2ccccc2)S1` (stereo not given), the Percent Effect in [1] is -5.22%; in assay [2] it was 4%; in assay [3], 12.2%; in [4], 5.15%; in the assay on Trypanosoma cruzi, -0.786%; in assay [5], -3.7%. In addition, the Percent Effect in assay [6] is 12%; in the assay filed under Homo sapiens, 32.4%; in assay [7] it was 22.2%; in [8], 28.2%; in assay [9], -3.79%.
As for `CC(C)(C)c1nc(CN2CCC(c3nc4cc(Cl)ccc4o3)CC2)no1`, the Percent Effect worked out at 0.762% in assay [1]; 13.5% in assay [2]; 3.19% in assay [3]; 22.6% in assay [4]; 7.92% in the assay on Trypanosoma cruzi; 4.76% in assay [5]. Also, the Percent Effect in [6] was 7.76%; in the assay listed under Homo sapiens it was 10.2%; in assay [7], 2.65%; in assay [8] it was 0%; in assay [9], -5.62%.
For the compound `CCn1nc2c(cc1=O)CN(Cc1nc(N)c3ccccc3n1)CC2`, the Percent Effect in assay [1] is -5.07%; in assay [2], 5.48%; in assay [3], -62.9%; in [4], 1.04%; with Trypanosoma cruzi it was 3.92%; in [5] it was 3.64%. Moreover, the Percent Effect in assay [6] is 14.6%; in the assay listed under Homo sapiens, -3.85%; in assay [7], 2.15%; in assay [8], 12.5%; in assay [9] it was -7.75%.
As to `O=C(NCCO)Nc1cccc(Cl)c1SC(F)F`, the Percent Effect is -7.96% in [1]; -1.39% in assay [2]; 0.408% in assay [3]; 20.6% in assay [4]; -3.01% with Trypanosoma cruzi; 0.883% in assay [5]. The Percent Effect in [6] is 13.9%; in the assay filed under Homo sapiens, 28.9%; in assay [7], -5.26%; in assay [8] it was -15.4%; in assay [9] it was -1.91%.
In the case of `Cc1cc(=O)n(CC(=O)NCC2CCCO2)c(-c2cccc(Cl)c2)n1` (stereo not given), the Percent Effect was -4.72% in [1]; 18.2% in assay [2]; -2.1% in assay [3]; 12.6% in assay [4]; 6.59% with Trypanosoma cruzi; 11% in assay [5]. For the same compound, the Percent Effect in [6] was 9.15%; in the assay listed under Homo sapiens, -10.7%; in [7], 5.38%; in assay [8], 16.1%; in [9], -4.38%.
Regarding `NC(=O)CN1CCC(NC(=O)c2ccn(-c3cccc(F)c3)n2)CC1`, the Percent Effect in assay [1] was -1.05%; in assay [2] it was 4.17%; in assay [3] it was -2.99%; in [4], -2.99%; in the assay on Trypanosoma cruzi it was -7.68%; in [5], 3.97%. Also, the Percent Effect in assay [6] is 11.1%; in the assay listed under Homo sapiens it was 0.719%; in [7], 1.05%; in assay [8], -2.56%; in assay [9], -2.21%.
Regarding `CCS(=O)(=O)N1CCC2(CCC2NC(=O)c2ccn(C)c2)CC1` (stereo not given), the Percent Effect in assay [1] was -3.75%; in [2], 10.8%; in assay [3] it was 1.1%; in assay [4], -0.914%; in the assay on Trypanosoma cruzi, 3.62%; in assay [5], -6.69%. Further, the Percent Effect in assay [6] was 18.8%; in the assay filed under Homo sapiens, -26%; in assay [7], 4.32%; in assay [8], 15.4%; in assay [9] it was -3.62%.
